From PubChem BioAssay AID588676 (Johns Hopkins Ion Channel Center, 2011)
Out of some 310,000 compounds screened, about 3,900 (1.3%) were called active.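 The calls were made as follows: active = calcium-response B-score plate-corrected more than 3 library SD below zero, starting fluorescence within 5 deviations, no agonist response on first addition; inactive = the rest.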 The sample as a whole holds a higher share of actives than the screen did.

target: Mas-related G-protein coupled receptor member X1 (Homo sapiens) (UniProt Q96LB2); experiment: blockade of BAM8-22-evoked MrgX1 calcium response – HEK293 cells, Fluo-4 calcium flux, primary screen (AID 588676); conditions: Fluo-4, BAM8-22 antagonism, at 10 µM; hits give low values;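 as to B-score: peak minus trough fluorescence over baseline after final BAM8-22 challenge near maximal dose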
Sequence (Q96LB2 whole entry, looked up): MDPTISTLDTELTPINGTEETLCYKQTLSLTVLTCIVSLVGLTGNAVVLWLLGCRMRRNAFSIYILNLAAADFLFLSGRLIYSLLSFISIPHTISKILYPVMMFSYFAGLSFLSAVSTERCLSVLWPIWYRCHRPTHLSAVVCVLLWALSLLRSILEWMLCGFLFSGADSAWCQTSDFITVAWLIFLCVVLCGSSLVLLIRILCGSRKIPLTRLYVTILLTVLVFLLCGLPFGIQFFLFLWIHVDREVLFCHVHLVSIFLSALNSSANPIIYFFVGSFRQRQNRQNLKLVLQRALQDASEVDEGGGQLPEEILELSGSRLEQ

| Compound | B-score |
| --- | --- |
| O=C1c2ccccc2C(Nc2ccc3c(c2)OCCO3)N1Cc1ccco1 (stereo unspecified) | inactive |
| O=C(C1CC(=O)N(c2ccc(F)cc2)C1)N1CCN(c2ccccc2)CC1 (stereo unspecified) | inactive |
| CCc1ccc(Nc2n[n+](-c3ccccc3)c(-c3cccc(Cl)c3Cl)s2)cc1 | inactive |
| COc1ccc(C(=O)N(Cc2ccc(N(C)C)cc2)C2CCS(=O)(=O)C2)cc1 (stereo unspecified) | inactive |
| CN(CC(=O)Nc1ccccc1Cl)C(=O)COc1cccc2c1OC(C)(C)C2 | -5.16 (active) |
| CCOc1ccc(CCNC(=O)COC(=O)c2ccc(F)c(S(=O)(=O)N3CCOCC3)c2)cc1OCC | -5.64 (active) |
| COc1cc(OC)c(OC)cc1/C=N/Nc1ncnc2c1[nH]c1ccc(C)cc12 | inactive |
| O=C(Nc1cccnc1Cl)c1cc(-c2ccccc2O)on1 | inactive |
| CCc1ccc(OC(C)C(=O)Nc2ccc(S(=O)(=O)Nc3cc(C)on3)cc2)cc1 (stereo unspecified) | inactive |
| O=C(NCCCN1CCCC1=O)c1cccc(S(=O)(=O)NCc2ccccc2)c1 | inactive |
| CCOCCOCCC(C(=O)O)P(=O)(c1ccccc1)c1ccccc1 (stereo unspecified) | inactive |
| CCCCn1c(=S)[nH]c2ccccc2c1=O | inactive |
| Cc1ccc(CS(=O)(=O)c2ncc(Cl)c(C(=O)Nc3nnc(C)s3)n2)cc1 | -6.02 (active) |
| COc1cc(NC(=O)CN(C)S(=O)(=O)c2ccc3nc(C)sc3c2)cc(OC)c1 | inactive |
| O=C(COC(=O)c1cnccn1)Nc1cccc2ccccc12 | inactive |
| COc1ccc(CNC(=O)CSc2n[nH]c(N)n2)cc1OC | inactive |
| COc1cc2ccccc2cc1C(=O)N(CCN(C)C)c1nc2c(F)cccc2s1 | inactive |
| Cc1coc2c1c(C)cc1oc(=O)c(CC(=O)NCC(=O)N[C@H](C(=O)O)C(C)C)c(C)c12 | inactive |
| COc1ccc(-c2nn(C)c(=O)c3ccccc23)cc1CNC(=O)C1CCCCC1 | inactive |
| CCC(=O)N(C)C(c1ccccc1Cl)c1nnnn1-c1c(C)cccc1C (stereo unspecified) | inactive |
| CC(C)CCC(C)NC(=O)c1ccc2nccnc2c1 (stereo unspecified) | inactive |
| Cc1nnc(SCC(=O)N2CCOCC2)[nH]c1=O | inactive |

| Compound | B-score |
| --- | --- |
| O=C(COc1ccccc1)Nc1ccc(C(=O)N2CCCC2)cc1 | inactive |
| Cc1ccc(OCCCn2c(=O)oc3ccccc32)cc1 | inactive |
| CCc1nnc(NC(=O)CSc2nnc(Cc3ccccc3)n2-c2ccc(OC)cc2)s1 | inactive |
| COc1ccc(S(=O)(=O)N2CCCC2)c(C)c1C | inactive |
| C1=C(N2CCOCC2)/C(=C/c2nc3ccccc3[nH]2)CC1 | -5.3 (active) |
| Cc1cc(C)n(CCNC(=O)CC2C(=O)NCCN2Cc2ccc(C)o2)n1 (stereo unspecified) | -4.73 (active) |
| O=c1cc(CSc2ccccn2)nc(N2CCN(c3ccccc3)CC2)[nH]1 | -4.82 (active) |
| Cc1cccc2c1-c1sc(C(=O)NCCCN3CCc4ccccc4C3)cc1CO2 | inactive |
| COc1ccc(CCNC(=O)CCc2cn(C)c3ccccc23)c(OC)c1 | inactive |
| O=C(COC(=O)C1CCN(S(=O)(=O)c2ccc3c(c2)OCCO3)CC1)Nc1ccccc1OC(F)F | -5.02 (active) |
| COc1ccccc1OCc1nnc(SCC(N)=O)n1-c1ccccc1 | inactive |
| COc1cc2c(cc1OC)C(Nc1ccc(S(N)(=O)=O)cc1)=NC(C)(C)C2 | inactive |
| CCOC(=O)c1nnn2c1nc(N1CCN(c3ccccc3)CC1)c1ccccc12 | inactive |
| COCCCNCC(=O)Nc1sc(C)c(C)c1C(=O)OC | inactive |
| O=C(C[C@H]1C(=O)N(c2ccc(F)c(F)c2)C[C@@H]1Cc1ccccc1)Nc1ccccc1 | inactive |
| CC(NC(=O)CCCC1CCCCC1)c1ccc(S(N)(=O)=O)cc1 (stereo unspecified) | inactive |
| CCCN(CC(=O)Nc1ccc(C(N)=O)cc1)CC(=O)Nc1ccccc1C | inactive |
| O=C(NC1CCCCC1)C1c2ccccc2C(=O)N1Cc1ccco1 (stereo unspecified) | -7.6 (active) |
| Cc1cccc(-n2c(Cc3cc(=O)[nH]c(=O)[nH]3)nnc2SCC(=O)Nc2cccc(C(F)(F)F)c2)c1 | inactive |
| CCOC(=O)[C@H]1CCC[C@@H](NS(=O)(=O)c2ccc(NC(C)=O)cc2)C1 | inactive |
| O=C1CCc2cc(S(=O)(=O)Nc3ccc(C(F)(F)F)cc3)cc3c2N1CC3 | inactive |
| Cc1cc(=O)oc2cc(NC(=O)C(C)Oc3ccccc3)ccc12 (stereo unspecified) | inactive |

| Compound | B-score |
| --- | --- |
| CCOCCCNC(=O)C1(O)c2cc(Br)ccc2NC(=O)N1c1ccc(C)c(C)c1 (stereo unspecified) | inactive |
| COC(=O)c1ccc(COC(=O)c2cnc(Cl)c(Cl)c2)cc1 | inactive |
| CC(=O)N(C1=C(Cl)C(=O)c2ccccc2C1=O)c1ccc(C(=O)O)cc1 | -18.7 (active) |
| O=C(NCC(=O)N(Cc1cccs1)C(C(=O)NC1CCCCC1)c1ccco1)c1cccs1 (stereo unspecified) | inactive |
| O=C(COC(=O)Cc1c[nH]c2ccccc12)NCCc1ccccc1 | inactive |
| O=c1c(Cl)c(NCc2ccc(F)cc2Cl)cnn1C12CC3CC(CC(C3)C1)C2 | inactive |
| COCCNC(=O)c1ccccc1NS(=O)(=O)c1ccc(C)c([N+](=O)[O-])c1 | -4.52 (active) |
| CCc1ccc(-c2cc3c(=O)n(CC(=O)NCCCN4CCN(Cc5ccccc5)CC4)nc(C)n3n2)cc1 | inactive |
| Cc1cccc(NC(=O)c2nc(S(=O)(=O)Cc3ccccc3)ncc2Cl)c1 | inactive |
| Cc1ccc(OCc2nc3ccccc3n2C)cc1 | inactive |
| CCCCn1c(N)c(N(CC(C)C)C(=O)c2ccc(-n3c(C)ccc3C)cc2)c(=O)[nH]c1=O | inactive |
| CCOC(=O)c1c(NC(=O)CNC2CCCc3ccccc32)sc(C(N)=O)c1C (stereo unspecified) | -4.67 (active) |
| c1cc(-n2cnnn2)ccc1NC1=NCCC1 | -5.5 (active) |
| O=C(COC(=O)c1ncc(Cl)c(Cl)c1Cl)NCc1cccs1 | inactive |
| CCCC(=O)Nc1ccc2c(c1)nc(CCNC(=O)c1ccco1)n2C | inactive |
| O=C(Nc1ccc(F)c([N+](=O)[O-])c1)C1CC(=O)N(Cc2ccccc2)C1 (stereo unspecified) | inactive |
| O=C(O)CCc1nc2cc(Cl)ccc2n(Cc2ccccc2)c1=O | inactive |
| COc1ccc(-c2nn(C)c(=O)c3ccccc23)cc1NC(=O)COc1ccccc1 | -8.18 (active) |
| CCCCN(C1CCS(=O)(=O)C1)S(=O)(=O)c1ccc(C(C)C)cc1 (stereo unspecified) | inactive |
| CN(C)S(=O)(=O)c1cccc(NC(=S)NCc2ccc3c(c2)OCO3)c1 | inactive |
| O=C(Cc1ccccc1)Nc1c(C(=O)N2CCCCCC2)cnn1-c1ccccc1 | inactive |
| O=C(CC1CCCCC1)NCc1ccc(F)cc1 | inactive |
